# Compound activity (PubChem)
# In the library only some 2.2% were active in any assay of this set; here they are far more common.
# APP transl inh – inhibitors of APP translation via 5'UTR reporter, primary screen, APP 5'UTR luciferase, SH-SY5Y cells; AID 1285, 2008; SH-SY5Y APP 5'UTR-luciferase reporter, luminescence; inhibition, % at 2 µM; 190,000 tested, 0.82% active;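 active = inhibition above a set limit, derived from the sample mean plus 3 SD, cut at about 45% in these data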
# BaF3 parental – parental Ba/F3 cell viability inhibition, counter-screen for JAK2V617F inhibitor project, murine pro-B, CellTiter-Glo luminescence; 220,000 tested, 1.1% active; AID 1486, 2009; inhibition, % at 5.6 µM; CellTiter-Glo ATP luminescence;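 active = inhibition above a per-campaign cutoff, the mean inhibition of all tested compounds plus 3 SD, cut at about 27% in these data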;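 note: 0% = DMSO wells and 100% = JAK Inhibitor I control wells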
# IEC-6 cytotox – cytotoxicity in IEC-6 intestinal epithelial cells, primary screen, cytotoxicity control for KLF5 inhibitor project, cell-based, luminescence; IEC-6 cytotoxicity, luminescence viability; inhibition, % at 5 µM; 290,000 tested, 0.78% active; AID 1825, 2009;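 note: 0% = plate median of test compound wells and 100% = cytotoxic reference compound wells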
# KLF5 inh – KLF5 expression inhibitors, primary screen, DLD-1 cells, luminescence. DLD-1 KLF5 promoter-luciferase reporter. inhibition, % at 5 µM. 290,000 tested, 0.23% active;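 active = inhibition above a per-plate limit of that plate's mean compound inhibition plus 3 SD, cut at about 60% in these data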;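 note: 0% = DMSO wells and 100% = LY294002 at 200 µM; higher means less KLF5 promoter-driven luciferase light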
# Ba/F3 V617F tox – reduced viability of JAK2V617F-dependent Ba/F3 cells, primary screen, JAK2V617F inhibitor project, cell-based, Ba/F3 EpoR-JAK2V617F, luminescence; ATP luminescence; inhibition, % at 5.6 µM; 220,000 tested, 1.1% active;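 active = inhibition above the campaign mean plus 3 SD over all tested compounds, cut at about 24% in these data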;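 note: cytokine-independent growth of Ba/F3 cells driven by EpoR plus mutant JAK2; 0% = DMSO-treated cells and 100% = JAK inhibitor I control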
# aSyn UTR inh – MLPCN primary screen, SNCA 5' untranslated region; alpha-synuclein 5'UTR reporter, inhibitor activity; inhibition, % (tested at 7.5 µM); 300,000 tested, 0.82% active; in the data active = inhibition above about 60%;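 note: H4 neuroglioblastoma cells stably carrying SNCA 5'UTR luciferase fusion; 0% = DMSO wells and 100% = positive control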
# BaF3 tox 2 – parental Ba/F3 cell viability inhibition, counter-screen for JAK2V617F inhibitor project, murine pro-B, CellTiter-Glo luminescence. AID 1520, 2009. inhibition, % at 5.6 µM. shares compounds with Ba/F3 V617F tox. 580 tested, 31% active. cells kept alive by added IL-3;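 active = cell growth inhibition above the hit limit set in the earlier mutant JAK2 cell screen, cut at about 27% in these data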;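 note: plate controls were DMSO-treated cells for no effect and JAK Inhibitor I control wells for full effect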
# JAK2V617F conf – viability loss in Ba/F3 EpoR-JAK2V617F cells, confirmation, JAK2V617F inhibitor project, cell-based, luminescence, triplicate. shares compounds with Ba/F3 V617F tox. CellTiter-Glo luminescence. inhibition, % at 5.6 µM. 580 tested, 66% active. AID 1521, 2009;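 active = mean inhibition above the hit cutoff derived in the earlier primary screen, cut at about 25% in these data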;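 note: 0% = DMSO-treated cells and 100% = JAK inhibitor I control wells; higher means lower luminescence from reduced cell ATP and viability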
# IEC-6 tox confirm – cytotoxic compounds in IEC-6 epithelial cells, confirmation, cytotoxicity control, cell-based, luminescence; IEC-6 rat intestinal epithelial viability; AID 1907, 2009; shares compounds with IEC-6 cytotox; 1,900 tested, 63% active; inhibition, % at 5 µM;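 note: 0% = vehicle and 100% = reference cytotoxic drug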
# * hit, by the source's call; . = no result given. Cut-off read from the data, not from the text of the source, unless noted: active = inhibition above about 22%; inactive = the rest.
SMILES,APP transl inh,BaF3 parental,IEC-6 cytotox,KLF5 inh,Ba/F3 V617F tox,aSyn UTR inh,BaF3 tox 2,JAK2V617F conf,others
CCCCN(CCCC)C(=O)c1cn(CC)c2cc(N3CCN(C)CC3)c(F)cc2c1=O,.,.,-5,-10,.,-5,.,.,
COc1ccc([N+](=O)[O-])c(S(=O)(=O)c2ccccc2)n1,.,-6,15,26,93*,-49,34*,85*,
CC(=O)OC[C@H]1O[C@@H](n2ncc(=O)[nH]c2=O)[C@H](OC(C)=O)[C@@H]1OC(C)=O,-7,26,39*,47,61*,9,53*,75*,IEC-6 tox confirm=22*
Cc1ccc(CNC(=O)Nc2ccc(F)cc2F)n1C,.,.,-1,-28,.,-55,.,.,
Nc1nnc(SCCCOc2ccc(F)cc2)s1,.,.,1,-8,.,-6,.,.,
O=C(NCCc1ccco1)C(=O)NCC1OCCCN1S(=O)(=O)c1ccc(F)cc1 (configuration not stated),.,.,-2,-8,.,17,.,.,
COc1ccc(CNC(=O)C2(CC(=O)NC(C)(C)C)CCCC2)cc1,.,.,-6,-32,.,-6,.,.,
CCn1c(C)cc(=S)c2ccccc21,-1,6,2,-27,0,-8,.,.,
CCCc1nc2n[nH]c(N)c2c2c1CCCC2,-14,3,3,-2,25*,43,-1,39*,
Cc1ccccc1OCCC(=O)N1CCN(S(=O)(=O)c2ccc(F)cc2)CC1,.,.,-2,-8,.,11,.,.,
O=C(NCCN1CCN(C(=O)c2cccs2)CC1)c1cccs1,-22,0,7,-3,-3,11,.,.,
CCOc1ccc(-n2c(C)c(C(C)=O)c3cc(OC(C)=O)ccc32)cc1,.,.,-4,-7,.,-13,.,.,
N#C/C(=C\c1ccc(O)c(O)c1)C(=O)NCCCc1ccccc1,-3,4,9,11,56*,10,-2,87*,
COc1cc2c(c(OC)c1OC)-c1c(cc(OC)c(OC)c1OC)C[C@](C)(O)[C@@H](C)C2,.,.,.,.,.,-10,.,.,
O=[N+]([O-])c1ccc(Sc2nnnn2-c2ccccc2)nc1,94*,3,38*,-3,69*,-20,29*,100*,IEC-6 tox confirm=44*
Cc1cc(C)c(NC(=O)C2CC(=O)N(C(C)C)C2)c(C)c1 (configuration not stated),.,.,-2,-58,.,9,.,.,
O=C1C(Nc2ccccc2)=C/C(=N/S(=O)(=O)c2cccs2)c2ccccc21,-20,1,4,-48,46*,-24,93*,96*,
CCOC(=O)c1cccc(N2C(=O)C3C4C=CC(CC4)C3C2=O)c1 (configuration not stated),.,.,3,-21,.,10,.,.,
Cn1c(=N)n(CC(O)c2cccc3ccccc23)c2ccccc21 (configuration not stated),-4,-7,10,6,41*,25,-1,28*,
CCOc1ccc(NC(=O)c2ccccc2OCC(=O)c2ccc(C)cc2)cc1,-8,2,-1,-5,1,29,.,.,
CCn1cc(CN2CCN(Cc3ccc(C)o3)C(CCO)C2)c2ccccc21 (configuration not stated),11,7,5,-33,44*,-2,0,4,
CCOC(=O)Cc1csc(NC(=O)NC2(C(F)(F)F)Oc3ccc(Cl)cc3O2)n1 (configuration not stated),31,18,1,-44,30*,-37,2,44*,
Cc1cc(F)ccc1NCc1ccncc1,-10,1,-5,-11,50*,-13,-4,-4,
O=C(CCCN1C(=O)/C(=C/c2ccccc2Cl)SC1=S)NNC(=O)c1cccnc1,.,1,0,-5,4,20,.,.,
CCC(C)N1C(=O)S/C(=C/c2ccc3c(c2)n(C)c(=O)n3C)C1=O (configuration not stated),-2,4,2,-32,67*,-69,-3,16,
SMILES,APP transl inh,BaF3 parental,IEC-6 cytotox,KLF5 inh,Ba/F3 V617F tox,aSyn UTR inh,BaF3 tox 2,JAK2V617F conf,others
CCOc1cc(S(=O)(=O)n2ccc(C)n2)ccc1Br,11,13,2,-7,30*,-7,-8,-3,
O=C(Nc1ccccc1)Nc1cccc(Cl)c1Cl,-55,5,7,-15,-2,-237,.,.,
CC(=O)NNC(=O)c1[nH]c2ccc(Cl)cc2c1-c1ccccc1,.,-1,-4,-8,-1,12,.,.,
COc1ccccc1N1CCc2c(C)nc3c(OC)cccc3c21,.,11,11,-20,45*,25,8,50*,
CCCC1O[C@@H]2CC3C4CCC5=CC(=O)C=C[C@]5(C)C4C(OC(C)=O)C[C@]3(C)[C@]2(C(=O)COC(C)=O)O1 (some centres not stated),-10,3,-11,0,25*,44,-1,28*,
Nc1nc(N)c2nc(-c3ccccc3)c(N)nc2n1,-8,11,2,-15,30*,35,19,73*,
NS(=O)(=O)c1ccc(Sc2nc3ccccc3s2)c([N+](=O)[O-])c1,.,21,4,-24,65*,67*,36*,93*,
O=[N+]([O-])c1cc(/C=N/Nc2nc3ccccc3[nH]2)c(O)cc1O,50*,-4,2,23,30*,59,68*,81*,
CN(Cc1ccccc1)C(=O)COC(=O)c1ccc(Cl)c(N)c1,-10,11,-6,-12,94*,18,-5,-7,
COCCn1c(=S)[nH]c2cc(C(=O)N3CCN(c4ccc(F)cc4)CC3)ccc2c1=O,-2,1,-3,-5,51*,-1,3,5,
Cc1ccccc1CN1C(=O)CSc2ccc(C(=O)N3CCOCC3)cc21,8,12,1,-32,33*,8,-1,-1,
COc1ccc(C)cc1S(=O)(=O)N(C)CC(=O)NCc1ccncc1,.,.,0,-8,.,9,.,.,
CC(C(=O)NCc1ccccc1)n1cc([N+](=O)[O-])cn1 (configuration not stated),.,.,0,-9,.,3,.,.,
O=C(Nc1ccccn1)NC12CC3CC(CC(C3)C1)C2,10,5,6,-5,0,0,.,.,
